These results are taken from PubChem BioAssay (NCATS).

Assay [1] can be described thus: qHTS assay for environmental chemicals that activate the Aryl hydrocarbon Receptor (AhR) signaling pathway (AID 651777). Note: % of control where 0% means no effect; nearly all actives have a fitted effect of over 15% in size. Particulars: 1A2-DRE human hepatoma cells, luciferase, 24 h; stronger effect = higher value. The procedure, abridged: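 Stable CYP1A2 promoter/DRE-luciferase human hepatoma line treated 24 hr; One-Glo luminescence, 30 min RT.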
Assay [2] in a line: qHTS for compounds that reverse cellular toxicity of Amyloid beta (A-beta) peptide in yeast: LOPAC Validation Assay (AID 720559).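 Note: plate controls were DMSO for no effect and equimolar ferric chloride plus clioquinol rescue for full effect.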 The note with it: yeast expressing A-beta; series mostly up to 46.1 µM. The procedure, abridged:
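OD600 growth readout after 48 hr at 30 C; A-beta-toxic yeast plus pinned compounds in medium. Normalization: DMSO = negative, equimolar FeCl3 + clioquinol = positive.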
(In qHTS, concentration-response curves come from the screen itself.)

A short description of assay [3]: qHTS for Activators of Parkin Expression: LOPAC Validation Assay (NLuc Reporter) (AID 720572;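 note: 0% = DMSO and 100% = positive control compound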). Particulars: Parkin promoter NanoLuc reporter cells, luminescence; series mostly up to 46.1 µM. The procedure, abridged:
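Cells harboring the Parkin-promoter coincidence reporter were treated for 24 h at seven concentrations. NLuc output was measured sequentially after the FLuc channel and scaled between DMSO and positive control values.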

The nature of assay [4]: qHTS for Activators of Parkin Expression: LOPAC Validation Assay (FLuc Reporter) (AID 720573;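 note: 0% = DMSO and 100% = positive control compounds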). The note with it: Cell line, PRKN promoter firefly luciferase reporter, vehicle wells = 0, positive control = 100%; series mostly up to 46.1 µM. The procedure, abridged:
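FLuc luminescence read-out from a neuronal line expressing a Parkin-promoter-driven coincidence reporter. Cells treated 24 h at 37 C, 5% CO2 with compounds at 7 concentrations; signal increase normalized to DMSO and positive control.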

A short description of assay [5]: qHTS assay for small molecule agonists of the antioxidant response element (ARE) signaling pathway measured by Nrf2-dependant transcriptional activity (AID 720636; active = well fitted curve in the direction sought with a large enough effect in the repeat runs; an effect the other way counts as inactive or inconclusive;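 note: HepG2 cells with an ARE-driven luciferase reporter; % of control where 0% means no effect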). The note with it: ARE-luc HepG2, Nrf2 luciferase reporter, 16 h; series mostly up to 92.4 µM. In a few lines:
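Reporter gene assay, HepG2 ARE-luc: 16 hr compound, 37 C, 5% CO2; read-out luciferase luminescence.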

Assay [6] in a line: qHTS assay for small molecule agonists of the antioxidant response element (ARE) signaling pathway measured by Nrf2-dependant transcriptional activity - cell viability counter screen (AID 720653; active = well fitted curve in the direction sought with a large enough effect in the repeat runs; an effect the other way counts as inactive or inconclusive; note: % is set by controls: 0 for no effect and ±100 for the full control effect). Particulars: ARE-bla HepG2 viability, CellTiter-Glo ATP luminescence, 16 h; max response: stronger effect = lower value. The procedure, abridged:
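ARE-bla HepG2 cells (2,000/well) rested 5 hrs at 37C/5% CO2, then exposed to compounds in DMSO for 16 hrs. Viability was read in the same wells as intracellular ATP by luminescence, 30 min at room temperature after reagent addition.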

The target in assay [7] is T1, Hexokinase-4 (Homo sapiens) + Glucokinase regulatory protein (Homo sapiens) (UniProt P35557+Q14397). Kind of assay: qHTS assay for inhibitors of recombinant human GCK-GKRP interaction: HTRF assay (AID 743207).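 Note: 0% = DMSO with GCK present and -100% = DMSO wells lacking GCK.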 The note with it: recombinant GCK-GKRP HTRF binding, 60 min, with sorbitol-6-phosphate; series mostly up to 57.5 µM. In a few lines: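 HTRF read-out (ex 320 nm; 615/665 nm emission) after 60 min RT equilibration of 5 nM GST-GCK, 5 nM FLAG-GKRP, 2 uM S6P, compound and anti-FLAG/anti-GST detection antibodies; signal normalized between DMSO wells with and without GCK.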

The target in assay [8] is Tumor necrosis factor (Homo sapiens) (UniProt P01375). Kind of assay: qHTS assay to identify small molecules that stimulate Tumor Necrosis Factor-alpha (TNF-alpha) secretion (AID 651757; active = well fitted curve in the direction sought with a large enough effect in the signal ratio; the % refers to the signal ratio; note: 0% is about no effect). The note with it: Human cells, HTRF 665/615 ratio; series mostly up to 92.2 µM. In a few lines:
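Using 3000 THP-1 cells per well, compounds and controls were applied for 17 hrs at 37 C. Detection followed with two labeled anti-TNF-alpha antibodies (cryptate donor, XL665 acceptor) for 3 hr at room temperature, measured by TR-FRET.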

The target of assay [9] is Nuclear receptor ROR-gamma (Homo sapiens) (UniProt P51449). The assay is described as follows: qHTS assay for small molecule antagonists of the retinoid-related orphan receptor gamma (ROR-gamma) signaling pathway (AID 651802).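 Note: luciferase reporter luminescence driven by ROR response element; % is set by controls: 0 for no effect and ±100 for the full control effect; nearly all actives have a fitted effect of over 60% in size.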 Particulars: ROR-gamma antagonist cell reporter assay; series mostly up to 92.2 µM. The procedure, abridged: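 Doxycycline-induced reporter activity in engineered CHO cells (TET-inducible ROR, RORE-LUC) was measured by luminescence after 16hr compound exposure at 37C.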

The nature of assay [10]: qHTS assay for small molecule antagonists of the retinoid-related orphan receptor gamma (ROR-gamma) signaling pathway - cell viability counter screen (AID 720652; active = well fitted curve in the direction sought with a large enough effect in the repeat runs; an effect the other way counts as inactive or inconclusive;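 note: compound exposure lasted 16 hr before ATP read; % is set by controls: 0 for no effect and ±100 for the full control effect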). Particulars: RORgamma reporter cell line viability counter screen; series mostly up to 92.2 µM. The procedure, abridged:
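ATP-based viability readout in the ROR-gamma reporter CHO cells after 16 hr compound exposure under doxycycline induction.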

Assay [11] is described as follows: qHTS assay for small molecule disruptors of the mitochondrial membrane potential - 5 hr assay (AID 651755; calls by dose curve; note: nearly all actives have a fitted effect of over 40% in size; note: potency is the fitted concentration of half-maximal effect). The note with it: JC-1-type ratio dye; series mostly up to 92.2 µM. In a few lines: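 Seed HepG2 overnight, add compound, incubate 5 hr at 37C and 5% CO2, stain 30 min with Mito-MPS, then measure monomer (490/535 nm) and aggregate (540/590 nm) fluorescence.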

Assay [12] can be described thus: qHTS assay to identify small molecules that stimulate interleukin-8 (IL-8) secretion (AID 651758; active = well fitted activation curve with a large enough effect in the signal ratio; the % refers to the signal ratio; note: 0% is about no effect). The note with it: HTRF ratio (665/615); series mostly up to 92.2 µM. In a few lines:
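Quantitative HTS in THP-1 monocytic cells at 2000 cells per well, with 16 hrs compound incubation at 37 C. IL-8 in the medium was then quantified by HTRF immunoassay, read after 1-3 hrs at room temperature.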

Assay [13] concerns the target T1, Hexokinase-4 (Homo sapiens) + Glucokinase regulatory protein (Homo sapiens). The assay is described as follows: qHTS assay for inhibitors of recombinant human GCK-GKRP interaction: Diaphorase-coupled assay (AID 743205). The note with it: G6PDH/diaphorase resorufin fluorescence; series mostly up to 57.5 µM. In a few lines:
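Resorufin fluorescence (525/590 nm), read each minute over 30 min, reports GCK activity coupled via G6PDH and diaphorase. Reaction: 10 nM GST-GCK, 10 nM FLAG-GKRP, 5 mM glucose, 0.4 mM ATP, 0.15 mM NADP+, 0.1 mM resazurin.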

The target in assay [14] is Tyrosine-protein kinase Yes (Homo sapiens) (UniProt P07947). Kind of assay: qHTS for small molecule inhibitors of Yes1 kinase: Primary Screen (AID 686947).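 Note: plate controls were DMSO with enzyme for no effect and no-enzyme DMSO wells for full effect; nearly all actives have a fitted effect of over 60% in size.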 The note with it: Yes1 kinase biochemical qHTS inhibition; series mostly up to 76.9 µM. The procedure, abridged:
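In this qHTS format, inhibition is expressed relative to DMSO controls with enzyme (maximum) and without enzyme (minimum). The 60 min room-temperature reaction uses 0.1 mM ATP, with ADP detected by luminescence.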

Assay [15] is described as follows: qHTS for small molecule inhibitors of Yes1 kinase: Counter Assay (AID 686950).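 Note: no kinase present so only ADP-Glo detection of a fixed ADP amount is tested; luminescence from ADP-Glo reporting ADP in a fixed ATP and ADP mixture; 0% = DMSO wells with ATP plus ADP and -100% = ATP-only wells without ADP.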 The note with it: series mostly up to 76.9 µM. In a few lines: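 Measuring interference with ADP-Glo, the assay ran 60 min at room temperature on an ATP/ADP mix lacking enzyme. Values were normalized to ATP-plus-ADP (maximum) and ATP-only (minimum) DMSO controls.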
Assay [16] concerns the target Arylsulfatase A (Homo sapiens) (UniProt P15289). The assay is described as follows: qHTS screen for enhancers of Arylsulfatase A (ASA1): LOPAC Validation Assay (AID 720538). Note: 0% is about no effect. The note with it: ASA enzyme activity, LOPAC qHTS enhancer assay; series mostly up to 57.5 µM. The procedure, abridged: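 Read-out: fluorescence at Ex=525/Em=598 nm after 1N NaOH final stop. Patient fibroblasts carrying ASA-I179S had 48h compound exposure, then 14h room-temperature pNCS hydrolysis (0.5mM final) in lysis buffer. Signal increase = enhanced activity.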

Each structure is given as a SMILES string. Values joined by “and” are separate entries in the source; they are usually repeats but may differ in a detail not shown here. Equal entries are not always repeated. Unmarked numbers belong to inactive results. Records with an inconclusive call do not appear. Active and inactive are the calls of the source. Unless noted, calls come from the whole dose curve; as a rule, active = well fitted curve in the direction sought with a large enough effect; inconclusive = small, poorly fitted or top-dose-only effect, or another doubt; inactive = no such curve, though single readings can be large; an effect the other way counts as inactive or inconclusive.

T1 sequence (P35557 whole entry, looked up): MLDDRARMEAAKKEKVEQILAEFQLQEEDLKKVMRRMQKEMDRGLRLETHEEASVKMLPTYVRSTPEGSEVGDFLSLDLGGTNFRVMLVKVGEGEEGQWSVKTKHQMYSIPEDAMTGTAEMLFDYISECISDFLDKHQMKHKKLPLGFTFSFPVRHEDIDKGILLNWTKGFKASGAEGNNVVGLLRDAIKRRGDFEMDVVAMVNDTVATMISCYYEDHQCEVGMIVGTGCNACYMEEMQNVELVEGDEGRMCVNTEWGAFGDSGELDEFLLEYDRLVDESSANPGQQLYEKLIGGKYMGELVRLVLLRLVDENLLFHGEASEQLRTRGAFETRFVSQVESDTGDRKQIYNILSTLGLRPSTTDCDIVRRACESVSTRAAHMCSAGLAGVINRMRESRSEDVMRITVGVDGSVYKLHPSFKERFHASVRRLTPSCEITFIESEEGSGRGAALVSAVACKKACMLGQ
T1 sequence (Q14397 whole entry, looked up): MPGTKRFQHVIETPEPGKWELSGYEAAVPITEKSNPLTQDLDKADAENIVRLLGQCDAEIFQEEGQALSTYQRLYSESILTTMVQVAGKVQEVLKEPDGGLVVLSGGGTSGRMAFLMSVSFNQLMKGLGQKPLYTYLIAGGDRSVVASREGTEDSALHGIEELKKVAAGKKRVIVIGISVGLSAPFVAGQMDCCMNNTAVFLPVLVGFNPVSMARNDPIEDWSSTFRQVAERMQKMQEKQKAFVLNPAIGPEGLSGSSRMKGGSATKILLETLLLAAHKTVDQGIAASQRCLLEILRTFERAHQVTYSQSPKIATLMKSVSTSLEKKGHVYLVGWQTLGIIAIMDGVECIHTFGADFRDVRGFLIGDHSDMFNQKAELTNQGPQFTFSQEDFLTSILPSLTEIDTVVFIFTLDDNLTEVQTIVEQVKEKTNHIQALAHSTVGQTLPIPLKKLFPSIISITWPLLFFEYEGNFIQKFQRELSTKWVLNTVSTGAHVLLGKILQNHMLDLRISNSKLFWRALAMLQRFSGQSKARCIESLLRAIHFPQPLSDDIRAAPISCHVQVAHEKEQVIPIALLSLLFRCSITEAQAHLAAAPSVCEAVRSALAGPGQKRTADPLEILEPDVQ
Chain of Tyrosine-protein kinase Yes (Homo sapiens) (P07947 whole entry, looked up): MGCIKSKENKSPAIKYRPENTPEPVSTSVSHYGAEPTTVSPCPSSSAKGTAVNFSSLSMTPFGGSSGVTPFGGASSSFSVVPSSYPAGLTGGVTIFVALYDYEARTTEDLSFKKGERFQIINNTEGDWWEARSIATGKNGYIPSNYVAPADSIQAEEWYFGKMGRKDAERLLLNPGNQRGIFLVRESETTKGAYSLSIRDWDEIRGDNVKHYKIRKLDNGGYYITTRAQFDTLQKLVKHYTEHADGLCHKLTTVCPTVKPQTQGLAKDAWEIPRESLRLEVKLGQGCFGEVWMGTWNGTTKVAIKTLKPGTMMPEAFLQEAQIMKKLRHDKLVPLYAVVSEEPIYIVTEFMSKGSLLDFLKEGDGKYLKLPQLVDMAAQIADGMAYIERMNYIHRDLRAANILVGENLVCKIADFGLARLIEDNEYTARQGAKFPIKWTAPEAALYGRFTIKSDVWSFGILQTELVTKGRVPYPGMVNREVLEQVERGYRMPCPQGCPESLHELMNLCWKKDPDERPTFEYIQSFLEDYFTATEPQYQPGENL
Chain of Tumor necrosis factor (Homo sapiens) (P01375 whole entry, looked up): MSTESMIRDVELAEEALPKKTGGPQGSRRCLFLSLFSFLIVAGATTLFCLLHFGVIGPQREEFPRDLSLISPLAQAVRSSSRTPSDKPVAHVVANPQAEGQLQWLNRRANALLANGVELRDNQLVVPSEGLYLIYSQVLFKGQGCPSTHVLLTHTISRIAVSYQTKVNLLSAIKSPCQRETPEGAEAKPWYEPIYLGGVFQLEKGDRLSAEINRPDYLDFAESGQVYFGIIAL
Chain of Nuclear receptor ROR-gamma (Homo sapiens) (P51449 whole entry, looked up): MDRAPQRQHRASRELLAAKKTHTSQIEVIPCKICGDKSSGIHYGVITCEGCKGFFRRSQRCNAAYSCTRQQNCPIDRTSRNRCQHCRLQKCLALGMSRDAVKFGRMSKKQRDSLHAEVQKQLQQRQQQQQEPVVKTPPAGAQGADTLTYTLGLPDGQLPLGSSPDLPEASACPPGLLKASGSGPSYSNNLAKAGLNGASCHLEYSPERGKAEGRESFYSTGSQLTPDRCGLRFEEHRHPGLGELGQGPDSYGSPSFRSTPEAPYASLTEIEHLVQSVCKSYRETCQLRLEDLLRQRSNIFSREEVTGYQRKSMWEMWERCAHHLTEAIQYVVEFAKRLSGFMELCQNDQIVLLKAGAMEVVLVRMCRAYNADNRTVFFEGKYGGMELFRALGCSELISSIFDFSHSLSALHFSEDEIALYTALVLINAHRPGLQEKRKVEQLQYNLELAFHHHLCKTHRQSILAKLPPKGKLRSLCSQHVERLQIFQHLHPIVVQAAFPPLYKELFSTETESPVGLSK
Chain of Arylsulfatase A (Homo sapiens) (P15289 whole entry, looked up): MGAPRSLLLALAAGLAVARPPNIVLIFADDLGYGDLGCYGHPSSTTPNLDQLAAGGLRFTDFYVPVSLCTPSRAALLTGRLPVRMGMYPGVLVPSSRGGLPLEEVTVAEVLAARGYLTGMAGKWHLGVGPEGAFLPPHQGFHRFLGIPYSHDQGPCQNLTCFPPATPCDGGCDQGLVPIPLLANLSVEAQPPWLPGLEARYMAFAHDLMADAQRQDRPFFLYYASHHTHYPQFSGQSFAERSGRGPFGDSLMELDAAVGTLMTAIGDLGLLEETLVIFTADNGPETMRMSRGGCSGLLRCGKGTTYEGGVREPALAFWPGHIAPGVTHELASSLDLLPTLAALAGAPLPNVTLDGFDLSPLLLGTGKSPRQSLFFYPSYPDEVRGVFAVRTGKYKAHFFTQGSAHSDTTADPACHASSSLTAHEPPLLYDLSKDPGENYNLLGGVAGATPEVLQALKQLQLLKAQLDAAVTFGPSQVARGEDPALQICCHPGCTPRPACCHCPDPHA

As for `CNC(=O)Oc1ccc2c(c1)[C@]1(C)CCN(C)[C@@H]1N2C`, the activation in [1] is 2.6%. In addition, the result in [2], in assay [4], in assay [5] and in [7] was inactive. Besides, in assay [3], the Potency result is “inactive”. Further, the max response in assay [6] was -1.23%.

As for `CC1(C)[C@@H]2CC[C@@]1(C)C(=O)C2`, the result in [8] and in assay [5] was inactive. In [1], the activation is 1.1%. The Potency result in assay [9] and in assay [10] was “inactive” in each case. Also, the max response in assay [6] was -10.3%.

As for `CC(O)CN(CCN(CC(C)O)CC(C)O)CC(C)O` (stereo not drawn), the activation in [1] was 0.546%. Further, in [5], the result was inactive. For the same compound, in assay [6], the max response was -0.296%.

For `CCCCOC(=O)c1ccc(O)cc1`, the Potency in assay [11] was 37.6 µM (active). In [8], the outcome was inactive. For the same compound, the activation in [1] is 6.66% and 14.1%. Further, the Potency result in [9] and in assay [10] was “inactive” each time. The max response in [6] was 4.31% and -13.4%.

Consider `NC(=O)N/N=C/c1ccc([N+](=O)[O-])o1`, for which the Potency entry in assay [11] and in assay [10] was “inactive” each time. Further, the result in [12] was inactive. Further, the activation in [1] is 5.25% and 3.59%. Besides, the max response in [6] is -20.9%.

In the case of `NC(=O)c1ncn([C@@H]2O[C@H](CO)[C@@H](O)[C@H]2O)n1`, the result in assay [8], in [2], in assay [4], in [5], in assay [13] and in [7] was inactive. The activation in assay [1] is 0.173%. Moreover, the Potency entry in [3] was “inactive”. The max response in [6] was -11.8%.

Regarding `CC12CCC(CC1)C(C)(C)O2`, the result in [8] and in [5] was inactive. The activation in assay [1] was -0.144%. The Potency entry in assay [9] and in [10] was “inactive” throughout. For the same compound, in assay [6], the max response is 3.37%.

Regarding `O=C1Nc2ccc(Cl)cc2[C@@](C#CC2CC2)(C(F)(F)F)O1`, the call in [14] and in [15] was inactive.

For the compound `CC(CN1c2ccccc2Sc2ccccc21)N(C)C` (stereo not drawn), the activation in assay [1] is -0.788%. The Potency entry in assay [16] and in assay [3] was “inactive” each time. In addition, the result in assay [2], in [4], in [5], in assay [13] and in [7] was inactive. Besides, the max response in assay [6] was -20.1%.

As to `O=C1O[C@H]([C@@H](O)CO)C(O)=C1O`, the result in assay [8] and in assay [5] was inactive. Moreover, the activation in [1] was 0.758% and 0.0107%. For the same compound, the Potency result in [9] and in [10] was “inactive” in each case. Also, in assay [6], the max response was 26.8% and 1.51%.

In the case of `Cc1cc(CC(=O)O)n(C)c1C(=O)c1ccc(Cl)cc1`, the activation in assay [1] is 0.224%. Besides, the Potency result in assay [9] and in assay [10] was “inactive” throughout. Moreover, the compound was called inactive in assay [5]. Besides, the max response in [6] is -9.23%.

Turning to `NC(=O)c1ncn([C@@H]2O[C@H](CO)[C@@H](O)[C@H]2O)c1N`, the compound was called inactive in assay [14] and in [15].

As for `Cc1cc2nc3c(=O)[nH]c(=O)nc-3n(C[C@H](O)[C@H](O)[C@H](O)CO)c2cc1C`, in assay [11], the Potency is 7.5 µM (active). In addition, the Potency entry in [9] and in assay [10] was “inactive” each time. For the same compound, the compound was called inactive in [5]. The max response in assay [6] is 0.335%.

For the compound `[Cl][In]([Cl])[Cl]`, the Potency result in assay [11], in assay [9] and in assay [10] was “inactive” each time. The result in assay [8] was inactive. Moreover, the activation in assay [1] was 0.307%. Moreover, the max response in assay [6] was 5.32%.

In the case of `Oc1cn2c(n1)Nc1ccc(Cl)c(Cl)c1C2`, the result in assay [14] and in assay [15] was inactive.

Consider `CCCCC(CC)COC(=O)c1ccccc1O` (stereo not drawn), for which the activation in [1] was -0.423%. The compound was classed as inactive in assay [5]. Moreover, in assay [6], the max response is -10.2%.

Turning to `CCOC(=O)c1ccc(O)cc1`, the activation in assay [1] was 6.21%. In assay [6], the max response is -0.862%.

Turning to `Oc1cccc(O)c1`, the Potency entry in assay [11] was “inactive”. In addition, the outcome in [8] and in assay [5] was inactive. For the same compound, the activation in [1] is 2.18%. Moreover, the max response in assay [6] was 0.509%.

Turning to `Cc1cccc(Nc2cc(Cl)nc(SCC(=O)O)n2)c1C`, in assay [1], the activation is -1.86%. For the same compound, the result in [5] was inactive. The max response in assay [6] is -4.18%.

Regarding `NCCNCCNCCN`, the outcome in [8], in assay [12] and in [5] was inactive. Besides, the Potency result in assay [9] and in [10] was “inactive” in each case. Further, in assay [6], the max response was -12.2%.

In the case of `CC(=O)O[C@@]12CO[C@@H]1C[C@H](O)[C@@]1(C)C(=O)[C@H](O)C3=C(C)[C@@H](OC(=O)[C@H](O)[C@@H](NC(=O)OC(C)(C)C)c4ccccc4)C[C@@](O)([C@@H](OC(=O)c4ccccc4)[C@H]21)C3(C)C`, the outcome in [14] and in assay [15] was inactive.

Turning to `CCCCCCCCCCCCOS(=O)(=O)O`, the Potency result in assay [11], in [9] and in assay [10] was “inactive” throughout. Further, the result in [8], in assay [12] and in assay [5] was inactive. The activation in assay [1] was 1.08% [middle of 4 runs]. Besides, the max response in [6] was -1.36% [middle of 4 runs].
